About 79,000 compounds went through this panel and 15% of them were active in at least one assay; those are over-represented in the sample as a whole. Calls of active or inactive are those of the source. No stated cut-off is given here; in the data, active means growth inhibition above about 70%; inactive means the rest.
How the values were obtained:
[1] = NCI Yeast Anticancer Drug Screen. Data for the rad52 strain (AID 147);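 further: 0% = growth of vehicle-treated control cultures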; conditions: S. cerevisiae rad52 mutant growth inhibition, active compounds read high
Outline: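 Measured: yeast growth inhibition. System: strain with a defined DNA damage repair alteration. Reference: vehicle-treated control cultures.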

[2] = NCI Yeast Anticancer Drug Screen. Data for the wt1 strain (AID 149);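 further: 0% = growth of vehicle-treated wt1 cultures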; conditions: S. cerevisiae wt1 strain (SPY 50644) growth inhibition, active compounds read high
Outline: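 Measured: growth of wt1 yeast under compound versus vehicle treatment, reported as inhibition.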

[3] = NCI Yeast Anticancer Drug Screen. Data for the rad50EPP+ strain (AID 151);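 further: 0% = growth of vehicle-treated control cultures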; conditions: S. cerevisiae rad50 mutant strain, active compounds read high
Outline: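 One strain with a rad50 alteration (rad50EPP+) was compound-treated, its growth then compared to that of vehicle controls.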

[4] = NCI Yeast Anticancer Drug Screen. Data for the rad50 strain (AID 155);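 further: 0% = growth of vehicle-only cultures of the same strain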; conditions: S. cerevisiae rad50 strain growth inhibition, active compounds read high
Outline: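 Growth of the mutant yeast was measured after compound exposure and referenced to vehicle-treated cultures.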

[5] = NCI Yeast Anticancer Drug Screen. Data for the mec2-1 strain (AID 157); conditions: S. cerevisiae mec2-1 strain, active compounds read high
Outline: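 Test agents were screened against the mec2-1 yeast strain, with defined DNA repair or cell cycle alteration. Growth was scored as inhibition against vehicle-only controls.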

[6] = NCI Yeast Anticancer Drug Screen. Data for the rad14 strain (AID 159);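 further: 0% = growth of vehicle-treated control cultures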; conditions: S. cerevisiae rad14 strain growth inhibition, active compounds read high
Outline: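 Here, inhibition of yeast growth was measured after compound exposure, using a strain with a genetic defect in DNA damage repair and vehicle-treated cultures as the reference.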

[7] = NCI Yeast Anticancer Drug Screen. Data for the sgs1 mgt1 strain (AID 161);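 further: 0% = growth of cultures given vehicle only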; conditions: S. cerevisiae sgs1 mgt1 strain, active compounds read high
Outline: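 Inhibition of yeast growth, normalised to vehicle-treated controls, is reported for a strain bearing genetic alterations in DNA damage repair.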

[8] = NCI Yeast Anticancer Drug Screen. Data for the CLN2oe strain (AID 163);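 further: 0% = growth of vehicle-only control cultures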; conditions: S. cerevisiae CLN2oe strain, active compounds read high
Outline: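 Here, growth inhibition in a cell-cycle-altered yeast strain after compound exposure was quantified against vehicle control growth.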

[9] = NCI Yeast Anticancer Drug Screen. Data for the cln2 rad14 strain (AID 165);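 further: 0% = growth equal to vehicle treated cultures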; conditions: S. cerevisiae cln2 rad14 strain, active compounds read high
Outline: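 Growth of compound-exposed yeast (cln2 rad14 genotype) measured and expressed as inhibition relative to vehicle.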

[10] = NCI Yeast Anticancer Drug Screen. Data for the bub3 strain (AID 167); conditions: S. cerevisiae bub3 mutant strain, active compounds read high
Outline: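 Whole-cell yeast assay. The mutant strain was incubated with compounds, and growth inhibition was determined by comparison with vehicle-treated cells.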

[11] = NCI Yeast Anticancer Drug Screen. Data for the wt2 strain (AID 169);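 further: 0% = growth of vehicle-treated yeast cultures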; conditions: S. cerevisiae wt2 strain growth inhibition, active compounds read high
Outline: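 Genetically defined yeast strains from a DNA-repair/cell-cycle panel were used. Compound-exposed yeast growth was measured, and the inhibition was calculated relative to vehicle treatment.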

[12] = NCI Yeast Anticancer Drug Screen. Data for the mlh1 strain (AID 171);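 further: 0% = growth of vehicle-treated control cultures of the same strain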; conditions: S. cerevisiae mlh1 strain growth inhibition, active compounds read high
Outline: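 Here the genetically defined yeast mutant is grown with each compound, and the extent to which its growth falls below that of vehicle-exposed cells is reported.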

[13] = NCI Yeast Anticancer Drug Screen. Data for the sgs1 strain (AID 173);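 further: 0% = growth of vehicle-only control cultures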; conditions: S. cerevisiae sgs1 mutant, active compounds read high
Outline: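 Relative growth inhibition, referenced to vehicle, was determined in a yeast strain with a defined alteration affecting DNA damage repair or cell cycle control after compound exposure.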

[14] = NCI Yeast Anticancer Drug Screen. Data for the mlh1 rad18 strain (AID 175); conditions: S. cerevisiae mlh1 rad18 strain growth inhibition, active compounds read high
Outline: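 In this whole-cell yeast screen, a strain with altered DNA damage repair is challenged with compound, and its growth is measured against matched vehicle-treated controls.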

[15] = NCI Yeast Anticancer Drug Screen. Data for the rad18 strain (AID 177); conditions: S. cerevisiae rad18 mutant growth inhibition, active compounds read high
Outline: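 Screen uses a yeast strain with a defined lesion in DNA damage repair; compound effect is read as loss of growth compared to untreated vehicle cultures.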

[16] = at 5.0 µM (retest, dose inferred, filed as 0.5)
[17] = at 50.0 µM (retest, dose inferred, filed as 5.0)

Measured: growth inhibition

COc1ccc(N=Nc2ccc3oc(=O)c(C(=O)Nc4ccccc4)cc3c2)cc1
inactive: [1]; at 1.2 µM -19% | [1]; at 3.7 µM -2% | [2]; at 1.2 µM -4% | [2]; at 3.7 µM 2% | [2]; at 11.0 µM 67% | [3]; at 1.2 µM 6% | [3]; at 3.7 µM 45% | [4]; at 1.2 µM -2% | [4]; at 3.7 µM 7% | [4]; [16] 0% | [5]; at 1.2 µM -18% | [5]; at 3.7 µM 12% | [5]; [16] -12% | [6]; at 1.2 µM 4% | [6]; at 3.7 µM 25% | [7]; [16] 12% | [7]; [17] 48% | [8]; at 1.2 µM -12% | [8]; at 3.7 µM -10% | [8]; at 11.0 µM 48% | [9]; [16] -19% | [10]; at 1.2 µM -11% | [10]; at 3.7 µM 3% | [10]; [16] 29% | [11]; at 1.2 µM 1% | [11]; at 3.7 µM 14% | [12]; at 1.2 µM 25% | [12]; at 3.7 µM 31% | [13]; at 1.2 µM -9% | [13]; at 3.7 µM 18% | [14]; [16] 39% | [15]; at 1.2 µM -7% | [15]; at 3.7 µM 5%
active: [1]; at 11.0 µM 85% | [1]; at 33.0 µM 96% | [1]; at 100.0 µM 95% | [2]; at 33.0 µM 96% | [2]; at 100.0 µM 94% | [3]; at 11.0 µM 83% | [3]; at 33.0 µM 94% | [3]; at 100.0 µM 95% | [4]; at 11.0 µM 89% | [4]; at 33.0 µM 96% | [4]; [17] 95% | [4]; at 50.0 µM 87.7% | [4]; at 100.0 µM 96% | [5]; at 11.0 µM 82% | [5]; at 33.0 µM 97% | [5]; [17] 97% | [5]; at 50.0 µM 91.3% | [5]; at 100.0 µM 95% | [6]; at 11.0 µM 96% | [6]; at 33.0 µM 97% | [6]; at 100.0 µM 97% | [7]; at 50.0 µM 87.2% | [8]; at 33.0 µM 95% | [8]; at 100.0 µM 92% | [9]; [17] 95% | [9]; at 50.0 µM 85.3% | [10]; at 11.0 µM 71% | [10]; at 33.0 µM 96% | [10]; [17] 96% | [10]; at 50.0 µM 90.5% | [10]; at 100.0 µM 95% | [11]; at 11.0 µM 81% | [11]; at 33.0 µM 96% | [11]; at 100.0 µM 96% | [12]; at 11.0 µM 92% | [12]; at 33.0 µM 96% | [12]; at 100.0 µM 91% | [13]; at 11.0 µM 93% | [13]; at 33.0 µM 97% | [13]; at 100.0 µM 96% | [14]; [17] 95% | [14]; at 50.0 µM 85.7% | [15]; at 11.0 µM 84% | [15]; at 33.0 µM 95% | [15]; at 100.0 µM 96%

COc1ccc(SCc2cc(OC)ccc2OC)cc1
inactive: [1]; at 1.2 µM 0% | [1]; at 3.7 µM 2% | [1]; at 11.0 µM 4% | [1]; at 33.0 µM 3% | [1]; at 100.0 µM 3% | [2]; at 1.2 µM -4% | [2]; at 3.7 µM -4% | [2]; at 11.0 µM -5% | [2]; at 33.0 µM -6% | [2]; at 100.0 µM -1% | [3]; at 1.2 µM 15% | [3]; at 3.7 µM 18% | [3]; at 11.0 µM 27% | [3]; at 33.0 µM 30% | [3]; at 100.0 µM 18% | [4]; at 1.2 µM 0% | [4]; at 3.7 µM 1% | [4]; [16] -8% | [4]; at 11.0 µM 2% | [4]; at 33.0 µM 2% | [4]; [17] 66% | [4]; at 50.0 µM 60.5% | [4]; at 100.0 µM 3% | [5]; at 1.2 µM -1% | [5]; at 3.7 µM -7% | [5]; [16] -26% | [5]; at 11.0 µM -6% | [5]; at 33.0 µM -9% | [5]; [17] 14% | [5]; at 50.0 µM 13.9% | [5]; at 100.0 µM -3% | [6]; at 1.2 µM 0% | [6]; at 3.7 µM -2% | [6]; at 11.0 µM -3% | [6]; at 33.0 µM 0% | [6]; at 100.0 µM 2% | [7]; [16] -27% | [7]; [17] 37% | [7]; at 50.0 µM 67% | [8]; at 1.2 µM -4% | [8]; at 3.7 µM -9% | [8]; at 11.0 µM -6% | [8]; at 33.0 µM -8% | [8]; at 100.0 µM -2% | [9]; [16] -25% | [9]; [17] 58% | [9]; at 50.0 µM 20.1% | [10]; at 1.2 µM 3% | [10]; at 3.7 µM 13% | [10]; [16] -17% | [10]; at 11.0 µM 24% | [10]; at 33.0 µM 21% | [10]; at 50.0 µM 61.3% | [10]; at 100.0 µM 14% | [11]; at 1.2 µM -2% | [11]; at 3.7 µM 0% | [11]; at 11.0 µM -2% | [11]; at 33.0 µM 0% | [11]; at 100.0 µM 1% | [12]; at 1.2 µM -2% | [12]; at 3.7 µM -4% | [12]; at 11.0 µM 0% | [12]; at 33.0 µM -4% | [12]; at 100.0 µM 0% | [13]; at 1.2 µM -2% | [13]; at 3.7 µM -4% | [13]; at 11.0 µM -2% | [13]; at 33.0 µM -2% | [13]; at 100.0 µM 0% | [14]; [16] -16% | [14]; [17] 67% | [14]; at 50.0 µM 21.3% | [15]; at 1.2 µM -5% | [15]; at 3.7 µM -5% | [15]; at 11.0 µM -3% | [15]; at 33.0 µM -16% | [15]; at 100.0 µM -1%
active: [10]; [17] 73%

— PubChem BioAssay (NCI)
